Only some compounds are listed: those with a hit (about 0.5% of all), similar ones and a draw of the others.
E coli growth-1: E. coli growth inhibition | Escherichia coli growth, OD600, 23 h; stronger effect = lower value | OD600 absorbance (concentration not given with the values) | AID 1053175 | 330,000 compounds, 0.21% hits;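 active means OD600 absorbance below the run mean of sample wells minus 3.6 SD, in any replicate, cut at about 0.56 in these data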
Tat export inh: E. coli Tat transport inhibition; E. coli MC4100 TorA-mCherry Tat export, fluorescence; inhibition, % at 10 µM; 340,000 compounds, 0.036% hits; AID 488895;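 active means mean replicate inhibition at least 50% and at least half of replicates individually reaching 50%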;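 further: exported cargo escapes ClpAP degradation while cytoplasmic cargo is degraded and loses fluorescence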
phage Ecoli inh: E. coli growth loss with phage present; growth absorbance; inhibition, % at 11.9 µM; 360,000 compounds, 0.26% hits; AID 651602; in the data active means inhibition above about 11%
E coli growth-2: reduces bacterial viability in AddAB counter-screen; E. coli V3065 growth, OD600 absorbance, 18 h; inhibition, % at 11.9 µM; 330,000 compounds, 0.27% hits; AID 449728;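 active means inhibition above the campaign's mean inhibition across all tested compounds plus 3 SD, cut at about 9.9% in these data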;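 further: uninfected addAB+ strain grown without phage in ampicillin broth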
AddAB inh: less growth of phage-infected E. coli with AddAB; E. coli expressing H. pylori AddAB, absorbance growth; inhibition, % at 11.9 µM; 330,000 compounds, 0.29% hits; AID 435030; in the data active means inhibition above about 12%
Hits are given with their value; i = inactive; nt = no result shown.

SMILES	E coli growth-1	Tat export inh	phage Ecoli inh	E coli growth-2	AddAB inh
CCCOc1ccc(C=NNC(=O)C2CCCN2S(=O)(=O)c2ccc(Cl)cc2)cc1 (stereo unspecified)	i	nt	nt	nt	nt
Cc1ccc(-c2nn(-c3ccccc3)cc2CO)cc1	i	i	i	i	i
COc1cc2c(cc1OC)CN(C(=S)Nc1ccccc1Cl)CC2	0.43	i	i	i	i
COc1cc(C=NNC(=O)c2cc(C)n(-c3ccc(F)cc3)c2C)cc(OC)c1O	i	nt	nt	nt	nt
Cc1ccc(S(=O)(=O)CC(=O)Nc2ncc([N+](=O)[O-])s2)cc1	i	i	i	i	i
O=[N+]([O-])c1cccc(C=NNc2nc(N3CCOCC3)nc(N3CCOCC3)n2)c1	i	nt	nt	nt	nt
CCN1/C(=C/c2ccc3ccccc3[n+]2CC)C=Cc2ccccc21	nt	i	12.2	11.0	i
Nc1nc(Nc2ccc(Cl)cc2)nc2ccccc12	0.35	i	i	i	i
O=C(COC(=O)c1ccccc1)Nc1ncc([N+](=O)[O-])s1	i	i	i	i	i
CCOC(=O)c1cn(CC)c2ccc(Br)cc2c1=O	i	i	i	i	i
O=C(Nc1ccc(OC(F)(F)F)cc1)Nc1cccc([N+](=O)[O-])c1	0.395	i	i	i	i
CCn1cc(C(=O)O)c(=O)c2cc(Br)ccc21	0.56	i	i	i	i
O=C(O)c1ccccc1NN=Cc1ccnc2ccccc12	i	nt	nt	nt	nt
COc1ccccc1C(=O)NCC(=O)NN=Cc1cc(Br)ccc1OC(=O)/C=C\c1ccco1	i	nt	nt	nt	nt
COC(=O)c1ccc(NC(=O)Nc2ccc(F)cc2F)cc1	i	i	i	i	i
CCCCCCCCC(=O)N1CCN(c2cc3c(cc2F)c(=O)c(C(=O)O)cn3CC)CC1	0.415	i	i	i	i
COc1ccc(OC2C=CC(c3ccccc3)OC2COC(=O)CCC(C)=NOC(C)CN2CCCCc3nc(C)c(C)cc32)cc1 (stereo unspecified)	i	nt	nt	nt	nt
NC(=NCCCCCCN=C(N)N=C(N)Nc1ccc(Cl)cc1)N=C(N)Nc1ccc(Cl)cc1	0.062	nt	nt	nt	nt
O=C(NNc1ccc(Cl)cc1)c1sccc1Cl	0.5	i	i	i	i
Cc1[nH]n(-c2ccccc2)c(=O)c1C=NN1C(=O)c2ccc3c4c(ccc(c24)C1=O)CC3	i	nt	nt	nt	nt
COc1cc(/C=C/C(O)=C/C(=O)/C=C/c2ccc(O)cc2)ccc1O	nt	i	i	10.1	i
CC(=N/N=C1/NC(=O)C(Cc2ccccc2)S1)c1ccccc1 (stereo unspecified)	i	nt	nt	nt	nt
CCOC(=O)NN=Cc1ccc([N+](=O)[O-])o1	0.455	nt	nt	nt	nt
CCc1ccc2[nH]c3nc(N/N=C/c4ccc(O)cc4O)nnc3c2c1	nt	i	i	11.1	i
CC(=NO)C(C)(C)NC(=O)Nc1ccc(Cl)cc1	i	nt	nt	nt	nt
SMILES	E coli growth-1	Tat export inh	phage Ecoli inh	E coli growth-2	AddAB inh
C#CCOCCOCCOCCNc1nc(N2CCN(C(=O)Cn3cc(CCO)nn3)CC2)nc(N2CCN(C(=O)C(C(C)C)n3cc(CCO)nn3)CC2)n1 (stereo unspecified)	i	nt	nt	nt	nt
CCCCC(=O)NNC(=S)NC(=O)c1ccc(C)cc1	i	i	i	i	i
O=C(Nc1ccccc1)Nc1ccc2nnsc2c1	0.4	i	i	i	i
O=C(Cn1c(CO)nc2ccccc21)NCCc1ccc(F)cc1	i	i	i	10	i
CN(C)c1ccc(C=c2c3ccccc3n3c2cc(-c2ccccc2)[n+]3C)cc1	nt	i	11	nt	nt
Oc1c(CN2CCN(c3ccccn3)CC2)cc(Cl)c2cccnc12	0.534	i	nt	i	i
S=C(NCCNCc1ccccc1)NC1CCCCC1	nt	nt	nt	98	98
COC(=O)C1=C(C)N(Cc2ccccc2C(F)(F)F)C(=NCc2cccc(C(F)(F)F)c2)NC1c1ccc(C(F)(F)F)cc1 (stereo unspecified)	nt	nt	i	nt	nt
Nc1nc2ccccc2n1Cc1ccc(Cl)c(Cl)c1	0.439	i	i	i	i
Cc1cn(C2CC(O)C(O)C(CO)O2)c(=O)[nH]c1=O (stereo unspecified)	nt	nt	i	nt	nt
CCn1cc(C(=O)NC2CCCCC2C)c(=O)c2ccc(C)nc21 (stereo unspecified)	0.059	i	i	i	i
CCCCNC1=CC(=O)C(NCCCC)=CC1=O	i	i	i	nt	nt
CCCn1c(=O)c(C(=O)NCCc2ccc(OC)c(OC)c2)c(O)c2ccccc21	i	i	i	nt	nt
CNC(=S)NN=C1CC(c2ccccc2)Oc2ccccc21 (stereo unspecified)	i	nt	nt	nt	nt
COc1ccc(OC)c(C=NNc2cc(C)nc(N3CCOCC3)n2)c1	i	nt	nt	nt	nt
FC(F)(F)c1cccc(NC(=S)NC2CCCC2)c1	i	i	i	i	i
CC(=O)OCC1=C(C(=O)O)N2C(=O)[C@@H](NC(=O)Cc3cccs3)[C@H]2SC1	0.046	i	i	i	i
Cc1nnc(SCC2=C(C(=O)O)N3C(=O)C(NC(=O)Cn4nc(C(F)F)cc4C)C3SC2)s1 (stereo unspecified)	0.488	i	i	i	i
COc1ccc(-c2ccc(-c3noc(-c4ccccc4OC)n3)c(OC)n2)cc1	i	53	i	i	i
CC1(C)CC(=O)C=C(NCCN2CCN(C(=O)Nc3ccccc3)CC2)C1	i	52	i	i	i
O=C(Nc1cccc(Cl)c1)Nc1ccc2c(c1)OCO2	0.53	i	i	i	i
C=CCNC(=S)N1CCC(C(=O)c2ccc(OC)cc2)CC1	i	i	i	i	i
CCOC(=O)CC1c2ccc(C(F)(F)F)cc2S(=O)(=O)N1c1ccccc1 (stereo unspecified)	i	nt	nt	nt	nt
Cc1cccc(C(N)=NOC(=O)CCCN2C(=O)c3ccccc3C2=O)c1	i	nt	nt	nt	nt
NC(N)=NN=Cc1ccc(OCc2ccc(Cl)cc2)cc1	0.045	nt	nt	nt	nt
SMILES	E coli growth-1	Tat export inh	phage Ecoli inh	E coli growth-2	AddAB inh
S=C1SCN(Cc2ccccn2)CN1Cc1ccco1	0.52	i	i	i	i
Clc1cc2cccnc2c2ncccc12	0.53	i	i	i	i
O=C(Nc1ccccc1)Nc1ccc(Cl)c([N+](=O)[O-])c1	0.48	i	i	i	i
CCOC(=O)c1csc(N)n1	i	i	i	i	i
Cc1nnc(SCC2=C(C(=O)O)N3C(=O)C(NC(=O)COc4ccc(F)cc4)C3SC2)s1 (stereo unspecified)	0.546	i	i	i	i
COc1ccc(S(=O)(=O)NN=Cc2ccc([N+](=O)[O-])o2)c(OC)c1	0.51	nt	nt	nt	nt
FC(F)(F)c1cccc(NC(=S)Nc2ccc(Cl)c(Cl)c2)c1	0.4	i	i	i	i
C=CCOc1ccc2cccc(C=NNC(=O)c3cc4cc([N+](=O)[O-])ccc4s3)c2c1	i	nt	nt	nt	nt
CCCCNC(=S)Nc1ccc(C(F)(F)F)cc1	i	i	i	11.1	i
CCCC1OC2CC3C4CCC5=CC(=O)C=C[C@]5(C)C4C(O)C[C@]3(C)[C@]2(C(=O)CO)O1 (stereo partly specified)	i	nt	nt	nt	nt
C(=NNc1nncc2ccccc12)c1ccccn1	0.495	nt	nt	nt	nt
